# Most compounds without a hit are left out; they make up all but 6.3% or so of the library.
# Autofluor 339 = intrinsic fluorescence of library compounds, ex339/em460 – biochemical, MLSMR library, data from DPM-DC assay, artefact control, profiling panel; fluorescence fold increase at 10 µM; hit rate 5.5% among 65,000; compound autofluorescence, ex339/em460 nm, NADH buffer; active compounds read high; 1 = no-compound wells, NADH background;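 active = at 10 µM, mean starting fluorescence two-fold or more over control wells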;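 note: signal is the first read of a kinetic run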
# Spn PMK inh = inhibitors of Streptococcus pneumoniae phosphomevalonate kinase | hit rate 0.49% among 65,000 | purified PMK, PK/LDH-coupled NADH absorbance 340 nm | inhibition, % at 10 µM;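 active = top-ranked compounds by inhibition in the single 10 µM screen, taking a fixed number of the strongest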;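 note: 0% = full reaction with DMSO carrier and 100% = background rate without enzyme reaction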
# MK inhibit = inhibitors of Streptococcus pneumoniae mevalonate kinase; purified MK, PK/LDH-coupled NADH absorbance 340 nm; inhibition, % at 10 µM; hit rate 0.48% among 65,000;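 active = ranked among the strongest by inhibition in the single 10 µM screen, a fixed top-ranked set picked for dose follow-up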
# NADH enzymes = inhibitors of enzymes used to reach an NAD/NADH endpoint; coupled PK/LDH NADH assays, four targets; IC50, µM (doses to about 10 µM), for inactives: at the highest dose inhibition; hit rate 0.02% among 65,000; AID 774;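 active = single-dose screening hits from any of four coupled enzyme assays that gave an IC50 when retested across doses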;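 note: the DPM-DC format reads NADH fluorescence rather than 340 nm absorbance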
# Abs 340nm = compound absorbs light at 340 nm; compound absorbance at 340 nm, fold over control; fold change at 10 µM; 65,000 tested, under 10 active; AID 708;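 active = at 10 µM dose, initial 340 nm absorbance at least 2 fold that of control wells; inactive = change under 2 fold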;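 note: initial absorbance extrapolated from kinetic A340 decline of NADH oxidation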
# Spn DPM-DC inh = S. pneumoniae DPM-DC inhibition; purified DPM-DC, PK/LDH coupled NADH fluorescence; AID 556; hit rate 0.49% among 65,000; calls only at 10 µM;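 active = the 320 compounds with the highest percent inhibition in the single-dose primary screen, excluding strongly autofluorescent ones, cut at about 32% in these data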;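 note: kinetic rate of NADH fluorescence loss reporting ADP formed by the decarboxylase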
# * hit, by the source's call; i = inactive; / = no result shown; + = active, no number.
SMILES,Autofluor 339,Spn PMK inh,MK inhibit,NADH enzymes,Abs 340nm,Spn DPM-DC inh
N#Cc1nc(-c2ccccc2Cl)oc1N1CCCCC1,2,6,3,3%,1,i
COc1ccc2[nH]c3ccccc3c2c1,1.4,12,0,4%,0.97,i
C/C(NC(=O)c1cccs1)=C1\C(=O)C[C@@H]2[C@H]1C2(C)C,1.1,1,4,2%,1.1,i
CC(=O)c1cc2c(cc1NC(=O)CCCC(=O)O)OCO2,1.5,6,5,4%,1,i
CC(C)C(=O)Nc1cc(=O)[nH]c2ncnn12,1.1,5,4,3%,0.99,i
COc1cc(S(=O)(=O)N2CCN(C)CC2)ccc1Cl,1.1,6,9,5%,0.98,i
CCCC(=O)N1CCN(S(=O)(=O)c2cc(Cl)ccc2OC)CC1,5.1*,3,3,3%,0.97,/
COc1ccc2cc3cc(C(=O)Nc4ccc5c(c4)OCO5)oc3nc2c1,1.3,21,0,7%,1.1,i
O=C(CN1C(=O)CCC1=O)Nc1nc(-c2nc3ccccc3s2)cs1,2.1*,3,5,4%,1.1,/
CC1(C(=O)NC2CCCCCCC2)CCC(=O)N1Cc1ccco1 (stereo not given),1,31*,2,11%,1,i
Cc1c(C)c2cc(Cl)c(O)c(CN3CCN(C)CC3)c2oc1=O,2.3*,5,2,4%,1.1,/
CCCNC(=O)c1c(N)n(-c2cccc(OC)c2)c2nc3ccccc3nc12,3.8*,7,12,10%,1,/
CN(C)c1cccc(C(=O)OCC(=O)NCC2CCCO2)c1 (stereo not given),1.2,0,8,3%,1.1,i
CCC(C)C(NS(=O)(=O)c1ccc(C)cc1)C(=O)NCCN1CCOCC1 (stereo not given),1.1,1,5,2%,1,i
C[C@H](CS)C(=O)N1CCC[C@H]1C(=O)O,1,11,1,4%,0.97,i
COc1ccc(-c2cc(C(=O)OCC(=O)N(C)C)c3ccccc3n2)cc1,2.5*,12,7,19%,1.1,+
CCCc1cc(NCCCCO)n2c(nc3ccccc32)c1C#N,2.4*,10,5,8%,1,/
COc1ccc2nc(NC(=O)Cc3ccc(OC)c(S(=O)(=O)N4CCOCC4)c3)sc2c1,1.1,7,0,6%,1,i
CC1=C(C(=O)OCC2CCCO2)C(c2ccccc2)NC(=O)N1 (stereo not given),0.9,6,5,8%,1,i
O=C(CCn1c(=O)oc2ccccc21)NCCCN1CCCC1=O,1.1,5,6,4%,1,i
Cc1cc(-c2nnc3n2CCCCC3)c(C)n1-c1ccccc1,1.1,14,1,5%,1,i
CCOC(=O)c1oc2cc(OCC(N)=O)ccc2c(=O)c1-c1ccc(OC)c(OC)c1,1,8,7,3%,1,i
N#Cc1ccc(-c2ccco2)nc1SCc1ccccc1,2.1*,3,9,4%,1.1,i
CCCC(c1nnnn1C1CCCC1)N1CCN(c2ccccc2F)CC1 (stereo not given),1,11,0,4%,0.99,i
CCOC(=O)N1CCN(C(=O)c2ccc3c(=O)n(CCc4ccccc4)c(=O)[nH]c3c2)CC1,1.2,0,12,3%,1,i
SMILES,Autofluor 339,Spn PMK inh,MK inhibit,NADH enzymes,Abs 340nm,Spn DPM-DC inh
COC(=O)c1c(-c2ccccc2)csc1NC(=O)c1ccco1,4.9*,10,0,5%,1,/
Cc1cc(-c2ccccc2)n2ncc(C#N)c2n1,2.1*,11,7,9%,1.1,/
Cc1nc(N2CCc3ccccc32)[nH]c(=O)c1CCC(C)C,1.1,8,6,3%,1,i
COC(=O)c1ccc(Sc2ccc(C)cc2)c(N)c1,3.1*,14,3,10%,1,i
OCCNc1nc(N2CCN(Cc3ccccc3)CC2)nc2ccccc12,2*,15,7,12%,1,i
OC1(CN2CCOCC2)C2CN3CCN(C2)CC1(c1ccccc1)C3 (stereo not given),1.1,28*,9,12%,0.98,i
CC(C)Sc1nc(NCc2ccco2)c2c3c(sc2n1)COC(C)(C)C3,2*,0,5,3%,1.1,/
CCOC(=O)c1c(C)c(C(=O)Nc2cc(F)ccc2F)c(C)n1C,0.97,9,7,7%,0.98,i
c1ccc(Cn2ncc3c2ncn2nc(-c4ccncc4)nc32)cc1,1,4,5,4%,1.1,i
CCOC(=O)Cc1c(C)nc2c(-c3ccc(Cl)cc3)c[nH]n2c1=O,2.1*,8,5,7%,1.1,/
OCCN(Cc1ccccc1)Cc1ccccc1F,1.1,7,48*,19%,1.1,i
CCC(Sc1ccc2nnc(-c3ccc(F)cc3)n2n1)C(=O)O (stereo not given),2*,12,10,12%,1,i
Cc1cc(C(=O)NCc2ccccc2)c(=O)[nH]c1C,2.1*,17,9,13%,1.1,/
Cc1cccn2c(=O)c(C=Nc3ccccc3)c(NCCO)nc12,2.4*,11,5,11%,1.1,i
O=C(CSc1nc2nc(-c3cccs3)cc(C(F)(F)F)c2c(=O)[nH]1)NCc1ccco1,4.9*,11,12,12%,1.1,/
CCOC(=O)c1cnc2c(-c3ccccc3)cnn2c1N,2.1*,0,10,3%,1.1,i
CC(Oc1ccc2oc(-c3ccccc3)c(C(=O)O)c2c1)C(=O)O (stereo not given),2.4*,2,5,2%,1,/
Cc1ccc(-c2nnc(SCC(=O)O)n2N)cc1,1.1,10,12,7%,1,i
O=C(Nc1ccc(N2CCOCC2)cc1)Nc1ccc2nc(-c3ccco3)c(-c3ccco3)nc2c1,1.1,0,3,3%,1,i
CCC(C)(C)NC(=O)CN(C(=O)c1snc(C(N)=O)c1N)c1ccc2c(c1)OCO2,1.1,0,0,4%,1,i
CCOC(=O)CSc1nnc([C@@H](NC(=O)OC(C)(C)C)C(C)C)o1,1.1,0,4,1%,1,i
Clc1ccc2nc(N3CCNCC3)nc(-c3ccccc3)c2c1,2.3*,15,8,12%,0.95,/
CCOC(=O)C1=C(C)NC2=C(C(=O)CC(C)(C)C2)C1c1cccc(C)n1 (stereo not given),4.9*,9,8,9%,1.1,/
COCCCNC(=O)CSC1=Nc2ccccc2C2=NC(CC(=O)NCc3ccccc3)C(=O)N12 (stereo not given),3.4*,16,13,15%,1,i
Cc1[nH]n2c(=O)cc(C(C)(C)C)nc2c1-c1ccccc1,2.3*,13,12,16%,1,i

# Bioassay records deposited in PubChem by SRMLSC.
